Laboratory results taken from PubChem BioAssay.
Calls of active or inactive are those of the source.

Key:
[1] = compound effects on differentiated 3T3-L1 adipocyte viability – cell-based, 3T3-L1 adipocytes, calcein-AM fluorescence, 48 h, basal, profiling panel (AID 1163); conditions: 3T3-L1 adipocytes viability, higher = more signal
[2] = compound effects on hepatocellular carcinoma cell viability – HepG2, calcein-AM fluorescence, 48 h, basal, profiling panel (AID 1164); conditions: higher = more signal
[3] = compound effects on multiple myeloma cell viability – MM1S, calcein-AM fluorescence, 48 h, basal, profiling panel (AID 1165); conditions: higher = more signal
[4] = calcein-AM signal in unstimulated myeloma cells – cell-based, calcein-AM fluorescence, 48 h, PK04 Diversity Set, profiling panel (AID 1166); conditions: RPMI8226 myeloma viability, higher = more signal;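 also: cells grown under basal conditions without added stimulus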
[5] = JC-1 mitochondrial signal, unstimulated HepG2 cells – cell-based, JC-1 fluorescence, 24 h, 100 nL compound, profiling panel (AID 1167); conditions: HepG2 mitochondrial potential, higher = more signal
[6] = JC-1 mitochondrial signal, unstimulated adipocytes – cell-based, JC-1 fluorescence, 3T3-L1 adipocytes, 24 h, 100 nL compound, profiling panel (AID 1168); conditions: JC-1 mitochondrial fluorescence, higher = more signal, called active from +8 up or from −8 down
[7] = JC-1 mitochondrial signal, unstimulated myeloma cells – cell-based, JC-1 fluorescence, RPMI8226, 24 h, 100 nL compound, profiling panel (AID 1169); conditions: JC-1 mitochondrial potential fluorescence, higher = more signal
[8] = JC-1 mitochondrial signal, unstimulated MM1S myeloma – cell-based, JC-1 fluorescence, 24 h, 100 nL compound, profiling panel (AID 1170); conditions: MM1S mitochondrial potential, higher = more signal
[9] = resazurin metabolic signal in A549 cells – cell-based, resazurin fluorescence, 24 h, PK04 Diversity Set, profiling panel (AID 1171); conditions: A549 viability, higher = more signal, called active from +8 up or from −8 down
[10] = resazurin metabolic signal in HepG2 cells – cell-based, resazurin fluorescence, 24 h, PK04 Diversity Set, profiling panel (AID 1172); conditions: HepG2 viability, higher = more signal
[11] = budding yeast growth changes without added modifier – OD600, strain BY4716, 24 h, basal condition, primary screen (AID 1173); conditions: S. cerevisiae BY4716 growth, OD600, 24 h; higher = more signal, called active from +8 up or from −8 down
[12] = viability profiling in MM1S myeloma cells – cell-based, resazurin fluorescence, basal, 24 h, PK04 Diversity Set, profiling panel (AID 1174); conditions: higher = more signal, called active from +8 up or from −8 down
[13] = biological target: Dihydroorotate dehydrogenase (quinone), mitochondrial (Plasmodium falciparum (isolate 3D7)) (UniProt Q08210); assay: inhibition of P. falciparum DHODH – biochemical, C-terminal His tag, absorbance 600 nm, primary screen (AID 1175); conditions: PfDHODH enzyme, DCIP absorbance 600 nm; higher = more signal, called active from +8 up or from −8 down;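 also: recombinant parasite enzyme with a five histidine tag at its C terminus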
Dihydroorotate dehydrogenase (quinone), mitochondrial (Plasmodium falciparum (isolate 3D7)), sequence (Q08210 whole entry, looked up): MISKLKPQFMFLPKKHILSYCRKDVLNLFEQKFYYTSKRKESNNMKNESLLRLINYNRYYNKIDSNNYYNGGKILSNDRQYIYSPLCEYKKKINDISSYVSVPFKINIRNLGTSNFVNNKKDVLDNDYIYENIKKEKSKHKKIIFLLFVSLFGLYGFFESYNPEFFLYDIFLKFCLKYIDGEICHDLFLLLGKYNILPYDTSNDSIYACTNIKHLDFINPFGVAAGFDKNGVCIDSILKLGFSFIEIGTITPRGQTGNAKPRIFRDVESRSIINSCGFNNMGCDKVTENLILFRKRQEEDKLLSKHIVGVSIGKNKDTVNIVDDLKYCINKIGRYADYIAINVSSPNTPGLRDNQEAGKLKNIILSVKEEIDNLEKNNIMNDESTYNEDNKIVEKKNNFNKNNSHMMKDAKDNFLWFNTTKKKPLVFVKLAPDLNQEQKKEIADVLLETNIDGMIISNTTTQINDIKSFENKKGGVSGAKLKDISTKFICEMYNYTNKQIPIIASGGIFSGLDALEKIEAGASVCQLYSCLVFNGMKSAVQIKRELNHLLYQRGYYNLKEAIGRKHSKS

[14] = growth modulation of vineyard yeast isolate – strain RM11-1a, OD600, basal, 24 h, primary screen (AID 1177);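 also: cultures grown under basal conditions with no added stressor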; conditions: S. cerevisiae RM11-1a growth, OD600, 24 h; higher = more signal, called active from +8 up or from −8 down
[15] = growth of efflux-deficient E. coli DRC39 – strain DRC39, OD650, 24 h, E. coli filamentation inducers, primary screen (AID 1178);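 also: growth measured as culture turbidity by optical density at 650 nm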; conditions: E. coli DRC39 acrAB, higher = more signal, called active from +8 up or from −8 down
[16] = growth of efflux-deficient E. coli DRC39 – strain DRC39, OD650, 48 h, E. coli filamentation inducers, primary screen (AID 1179);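 also: screen aims at cell division blockers that make cells filament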; conditions: E. coli DRC39 delta-acrAB growth, higher = more signal, called active from +8 up or from −8 down
[17] = viability profiling in RPMI8226 myeloma cells – cell-based, resazurin fluorescence, basal, 24 h, PK04 Diversity Set, profiling panel (AID 1180); conditions: higher = more signal;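 also: RPMI8826 multiple myeloma cell line at 5000 cells per well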
[18] = biological target: E3 ubiquitin-protein ligase XIAP (Homo sapiens) (UniProt P98170); assay: small molecules binding XIAP protein – biophysical, small-molecule microarray, fluorescence 635 nm, primary screen (AID 1181); conditions: higher = more signal;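 also: score merges 667 nm emission and signal to noise over triplicate slides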
E3 ubiquitin-protein ligase XIAP (Homo sapiens), sequence (P98170 whole entry, looked up, the tested form may be a part): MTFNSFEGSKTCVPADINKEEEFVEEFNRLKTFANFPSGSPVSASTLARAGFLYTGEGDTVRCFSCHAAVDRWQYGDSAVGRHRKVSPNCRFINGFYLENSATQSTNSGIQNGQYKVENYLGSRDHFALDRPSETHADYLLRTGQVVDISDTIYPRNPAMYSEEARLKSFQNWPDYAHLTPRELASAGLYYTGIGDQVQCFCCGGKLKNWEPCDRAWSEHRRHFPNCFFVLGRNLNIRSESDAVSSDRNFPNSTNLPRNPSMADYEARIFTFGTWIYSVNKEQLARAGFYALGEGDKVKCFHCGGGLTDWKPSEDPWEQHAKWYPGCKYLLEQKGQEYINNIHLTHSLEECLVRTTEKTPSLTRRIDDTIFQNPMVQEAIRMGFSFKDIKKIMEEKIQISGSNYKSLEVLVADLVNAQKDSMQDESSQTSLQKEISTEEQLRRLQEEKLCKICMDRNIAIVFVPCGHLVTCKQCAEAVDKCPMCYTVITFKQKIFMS

[19] = tested on: XIP peptide (Xip251-270) binding; assay: XIP fragment 251-270 binding compounds – biochemical, small-molecule microarray, fluorescence 635/667 nm, 0.1 µg/mL protein, primary screen (AID 1182); conditions: fluorescent protein binding, 635 nm, higher = more signal, called active from +8 up or from −8 down
XIP peptide (Xip251-270) = assay: compounds binding XIP fragment 251-270 – biochemical, small-molecule microarray, fluorescence 635/667 nm, 0.5 µg/mL protein, primary screen (AID 1183); conditions: fluorescence 635 nm, higher = more signal

Compound `C=C(C(=O)CC[C@H](OC(C)=O)c1ccc(CO)o1)C(C)C` has a z-score [1] of 2.11, a z-score [2] of -1.14 and a z-score [3] of -2.73. For the same compound, the z-score [4] was -0.639, the z-score [5] was 0.672 and the z-score [6] was 2.3 (inactive). For the same compound, the z-score [7] was -0.378, the z-score [8] was 0.548 and the z-score [9] was -0.158 (inactive). For the same compound, the z-score [10] was 0.0204, the z-score [11] was -0.273 (inactive) and the z-score [12] was 0.0516 (inactive). For the same compound, the composite z-score [13] was -0.969 (inactive), the z-score [14] was -0.487 (inactive) and the z-score [15] was 1.63 (inactive). For the same compound, the z-score [16] was 0.359 (inactive), the z-score [17] was 0.739 and the composite z-score [18] was 0.0028. For the same compound, the composite z-score [19] was 2.48 (inactive) and the composite z-score (XIP peptide (Xip251-270)) was -0.365.

Work on `[N-]=[N+]=Nc1ccccc1[C@H]1OC(c2ccc(OCCCO)cc2)=N[C@@]1(Cc1ccccc1)C(N)=O` yielded a z-score [1] of 1.26, a z-score [2] of 0.13 and a z-score [3] of -3.09. The z-score [4] was -3.37, the z-score [5] was 0.912 and the z-score [6] was 3.11 (inactive). For the same compound, the z-score [7] was -1.05, the z-score [8] was -1.45 and the z-score [9] was -1.6 (inactive). For the same compound, the z-score [10] was 0.0234, the z-score [11] was -1.69 (inactive) and the z-score [12] was -1.29 (inactive). For the same compound, the composite z-score [13] was -0.227 (inactive), the z-score [14] was 0.401 (inactive) and the z-score [15] was 2.24 (inactive). The z-score [16] was 1.45 (inactive), the z-score [17] was -1.96 and the composite z-score [18] was -0.0351. The composite z-score [19] was 1.05 (inactive) and the composite z-score (XIP peptide (Xip251-270)) was 0.657.

Compound `CC(C)C[C@@H]1NC(=O)[C@@]23C(=O)N[C@@H](Cc4ccccc4)C2[C@H](C)[C@@]2(C)O[C@H]2C3/C=C/CC/C=C/CNC(=O)[C@@H](C)NC1=O` (stereo not given in full) has a z-score [1] of 1.98, a z-score [2] of -0.309 and a z-score [3] of 0.827. The z-score [4] was -0.386, the z-score [5] was 1.82 and the z-score [6] was 0.918 (inactive). For the same compound, the z-score [7] was -0.205, the z-score [8] was 2.11 and the z-score [9] was -0.613 (inactive). For the same compound, the z-score [10] was -0.589, the z-score [11] was -1.92 (inactive) and the z-score [12] was 0.603 (inactive). The composite z-score [13] was 0.596 (inactive), the z-score [14] was -0.209 (inactive) and the z-score [15] was 2.5 (inactive). For the same compound, the z-score [16] was 1.34 (inactive), the z-score [17] was 0.866 and the composite z-score [18] was -0.227. The composite z-score [19] was -0.804 (inactive) and the composite z-score (XIP peptide (Xip251-270)) was -0.0387.

With `C=CC[C@]1(C(=O)N2CCCCC2)COC(c2ccc(OCCCO)cc2)=N1` the z-score [1] was 1.98, the z-score [2] was -2.29 and the z-score [3] was -3.6. The z-score [4] was -2.3, the z-score [5] was -0.223 and the z-score [6] was 0.322 (inactive). For the same compound, the z-score [7] was -0.749, the z-score [8] was -0.435 and the z-score [9] was -0.585 (inactive). The z-score [10] was 1.55, the z-score [11] was -6.59 (inactive) and the z-score [12] was -0.863 (inactive). The composite z-score [13] was -0.0606 (inactive), the z-score [14] was 0.474 (inactive) and the z-score [15] was 2.98 (inactive). The z-score [16] was 0.693 (inactive), the z-score [17] was 0.909 and the composite z-score [18] was -0.17. For the same compound, the composite z-score [19] was 0.502 (inactive) and the composite z-score (XIP peptide (Xip251-270)) was 0.54.
